Out of some 5,500 compounds screened, about 2,000 (36%) were called active. About 18% were inconclusive and are not listed. Rule as the data show it: active = normalized growth mostly below about 0.91 (no sharp cut-off); inconclusive = no clear call, values can overlap the other calls; inactive = mostly above about 0.92. The list shows a part of the results.
Assay: chemical genetic growth profiling, strain panel (AID 1159580);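 also: tested at 20 µM; growth read once vehicle control cultures reached saturation at 30 °C; 1 = growth at the plate median or of vehicle wells; lower values mean less growth of the strain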
Settings: S. cerevisiae deletion strains, growth OD
[1] = locus YDL101C, strain DUN1, hits give low values
[2] = locus YHR030C, strain SLT2, hits give low values

Measured: normalized growth

COC(=O)c1sccc1OC(=O)c1c(F)cccc1F
inactive: locus YAL013W, strain DEP1, hits give low values 0.963 | locus YBR229C, strain ROT2, hits give low values 0.974 | [1] 0.908 | locus YDR150W, strain NUM1, hits give low values 0.939 | locus YEL061C, strain CIN8, hits give low values 1.01 | locus YGR078C, strain PAC10, hits give low values 0.955 | [2] 0.726 | locus YHR087W, strain rtc3, hits give low values 1.02 | locus YJR043C, strain POL32, hits give low values 0.981 | locus YJR075W, strain HOC1, hits give low values 0.97 | locus YKL190W, strain CNB1, hits give low values 0.989 | locus YLR039C, strain RIC1, hits give low values 0.841 | locus YLR058C, strain SHM2 (second series), hits give low values 0.961 | locus YLR085C, strain ARP6, hits give low values 0.891 | locus YLR262C, strain YPT6, hits give low values 0.914 | locus YML094W, strain GIM5, hits give low values 0.981 | locus YMR219W, strain ESC1, hits give low values 0.955 | locus YMR263W, strain SAP30, hits give low values 0.974 | locus YMR307W, strain GAS1, hits give low values 0.975 | locus YNL153C, strain GIM3, hits give low values 0.99 | locus YNL298W, strain CLA4 (second series), hits give low values 0.912 | locus YNL322C, strain KRE1, hits give low values 0.96 | locus YNR030W, strain Alg12, hits give low values 0.979 | locus YOL006C, strain TOP1, hits give low values 0.884 | locus YPL055C, strain LGE1, hits give low values 0.97 | locus YPL241C, strain CIN2, hits give low values 0.926 | locus YPR135W, strain CTF4, hits give low values 0.768

Cc1ccc(OCC2SCCN2C(=O)c2ccc(C(F)(F)F)cc2)c([N+](=O)[O-])c1 (stereo not drawn)
inactive: locus YAR019C, strain CDC15, hits give low values 1.01 | locus YBL105C, strain PKC1, hits give low values 1.01 | locus YBR135W, strain CKS1, hits give low values 1.01 | locus YBR136W, strain MEC1, hits give low values 1.02 | locus YBR160W, strain CDC28, hits give low values 1.01 | locus YDL017W, strain CDC7, hits give low values 1.03 | locus YDL028C, strain MPS1, hits give low values 1.02 | [1] 1 | locus YDL108W, strain KIN28, hits give low values 1.02 | locus YDL132W, strain cdc53, hits give low values 1 | locus YDL214C, strain PRR2, hits give low values 0.998 | locus YDR052C, strain DBF4, hits give low values 1.02 | locus YDR054C, strain cdc34, hits give low values 0.986 | locus YDR226W, strain ADK1, hits give low values 1.01 | locus YDR477W, strain SNF1, hits give low values 0.981 | locus YER123W, strain YCK3, hits give low values 0.955 | locus YER133W, strain GLC7, hits give low values 0.985 | locus YFL009W, strain cdc4, hits give low values 1.02 | locus YFL029C, strain CAK1, hits give low values 1.01 | locus YFR003C, strain YPI1, hits give low values 1.01 | locus YFR019W, strain FAB1, hits give low values 0.97 | locus YFR028C, strain CDC14, hits give low values 1.01 | locus YGR040W, strain KSS1, hits give low values 1 | locus YGR052W, strain FMP48, hits give low values 1.12 | locus YGR092W, strain DBF2, hits give low values 1.02 | [2] 0.984 | locus YHR079C, strain IRE1, hits give low values 1.01 | locus YHR082C, strain KSP1, hits give low values 1.09 | locus YHR205W, strain SCH9, hits give low values 0.998 | locus YIL147C, strain SLN1, hits give low values 1.02 | locus YJL095W, strain BCK1, hits give low values 1.01 | locus YJL128C, strain PBS2, hits give low values 0.979 | locus YJL157C, strain FAR1, hits give low values 0.994 | locus YJR016C, strain ILV3, hits give low values 1.01 | locus YJR066W, strain TOR1 (second series), hits give low values 0.927 | locus YJR066W, strain TOR1, hits give low values 1.06 | locus YKL048C, strain ELM1, hits give low values 1 | locus YKL067W, strain YNK1, hits give low values 1 | locus YKL101W, strain HSL1, hits give low values 0.996 | locus YKL193C, strain SDS22, hits give low values 1.02 | locus YKL203C, strain TOR2, hits give low values 1.04 | locus YLR113W, strain HOG1, hits give low values 0.97 | locus YLR133W, strain CKI1, hits give low values 1 | locus YLR403W, strain SFP1, hits give low values 0.997 | locus YML070W, strain DAK1, hits give low values 0.982 | locus YMR001C, strain CDC5, hits give low values 1.01 | locus YMR205C, strain PFK2 (second series), hits give low values 1 | locus YMR277W, strain FCP1, hits give low values 1.02 | locus YNL006W, strain LST8, hits give low values 1.02 | locus YNL020C, strain ARK1, hits give low values 1 | locus YNL161W, strain CBK1, hits give low values 1.01 | locus YNL183C, strain NPR1, hits give low values 1.06 | locus YNL207W, strain RIO2, hits give low values 1.02 | locus YNL222W, strain SSU72, hits give low values 1.01 | locus YNL307C, strain MCK1 (second series), hits give low values 0.993 | locus YOL078W, strain AVO1, hits give low values 1.01 | locus YOL136C, strain PFK27, hits give low values 0.965 | locus YOR061W, strain CKA2, hits give low values 0.978 | locus YOR119C, strain RIO1, hits give low values 1.05 | locus YOR231W, strain MKK1, hits give low values 0.955 | locus YOR329C, strain SCD5, hits give low values 1.02 | locus YPL031C, strain PHO85, hits give low values 0.992 | locus YPL153C, strain RAD53, hits give low values 0.987 | locus YPL204W, strain HRR25, hits give low values 0.99 | locus YPL209C, strain IPL1, hits give low values 1.01 | locus YPL256C, strain CLN2, hits give low values 0.962 | locus YPR025C, strain CCL1, hits give low values 1.01 | locus YPR106W, strain ISR1, hits give low values 1.01 | locus YPR111W, strain DBF20, hits give low values 1 | strain NNK1, hits give low values 1.03 | strain TSCII, hits give low values 1

Reference: PubChem BioAssay AID1159580 (chemical genetic matrix, 2015)
